Assay outcomes from PubChem.
This is one part of a sample in which hits are shown more often than they occur.
LmPK inhibitor: qHTS Assay for Inhibitors of Leishmania Mexicana Pyruvate Kinase (LmPK) | purified LmPK, Kinase-Glo ATP luminescence, 1 h | Potency, µM (series often up to 57.5 µM), for inactives: at the highest dose activity change, negative = inhibition, actives largely listed as inhibitors | 290,000 compounds, 0.37% hits | AID 1721, 2009; further: potency means the concentration at half of the fitted maximal effect; on the % scale 0 is the no-effect control and ±100 the full control effect
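qHTS format; LmPK 0.1 nM; substrates PEP 0.5 mM and ADP 0.1 mM. One-hour room-temperature incubation, then coupled luciferase luminescence; 0.5 nM enzyme wells mark activation.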
Tb PYK inh: qHTS of Trypanosoma Brucei Inhibitors; pyruvate kinase (Trypanosoma brucei), Q57TT1; TbPYK enzyme, Kinase-Glo Plus ATP luminescence, 45 min; Potency, µM (highest dose often 76.8 µM), for inactives: at the top dose activity, negative = inhibition, most hits filed as inhibitors; 410,000 compounds, 0.12% hits; AID 624173, 2012; further: potency means the concentration at half of the fitted maximal effect; on the % scale 0 is the no-effect control and ±100 the full control effect; nearly all actives have a fitted effect of over 50% in size
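Activity of T. brucei pyruvate kinase was followed by Kinase-Glo Plus luminescence after the enzyme reacted 45 min at room temperature with 130 uM ADP (final) and substrate. Test compounds were added before ADP at multiple concentrations.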
RE007 growth inh: qHTS Assay for Inhibitors of the HIV-1 protein Vpr. Potency, µM (titrated, usually from 92.2 µM), without a hit: at the highest dose activity change, negative = less growth, usual class: inhibitors. 360,000 compounds, 0.21% hits. AID 651644, 2012. S. pombe RE007 Vpr strain, BacTiter-Glo ATP luminescence, 24 h; active means well fitted falling curve with a large enough effect; inconclusive means small, poorly fitted or top-dose-only effect; inactive means no such curve, though single readings can be large or run the other way; further: potency means the concentration at half of the fitted maximal effect; on the % scale 0 is the no-effect control and ±100 the full control effect; nearly all actives have a fitted effect of over 50% in size
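Fission yeast strain RE007, carrying one chromosomally integrated HIV-1 vpr copy, was seeded at OD 0.01 in PMG+AL medium with 23 nL pinned compound. After 24 h at 30 °C and 99% humidity, viability was read by BacTiter-Glo luminescence.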
Shiga toxin inh: A qHTS for Small Molecule Inhibitors of Shiga Toxin; Vero cells, Shiga toxin protein synthesis inhibition reporter; inhibition, % at 38.7 µM; 290,000 compounds, 9.2% hits; AID 2315, 2010; in the data active means inhibition mostly above about 28%, no sharp cut-off; inactive means mostly below about 43%; further: 0% is about no effect
CHX counter: Cycloheximide Counterscreen for Small Molecule Inhibitors of Shiga Toxin; cell reporter, cycloheximide protein synthesis inhibition counterscreen; max response, %; 300,000 compounds, 12% hits; AID 2314, 2010; in the data active means max response mostly above about 13%, no sharp cut-off; inactive means mostly below about 14%; further: read at 38.3 µM for the half of the compounds with a filed dose; 0% is about no effect
FBPA Giardia inh: qHTS Assay for Inhibitors of Fructose-1,6-bisphosphate Aldolase from Giardia Lamblia; A8B2U2; purified Giardia FBPA; Potency, µM (doses to about 59.6 µM), inactives show top-dose activity, negative = inhibition, usual class: inhibitors; 290,000 compounds, 0.71% hits; further: potency means the concentration at half of the fitted maximal effect; on the % scale 0 is the no-effect control and ±100 the full control effect; nearly all actives have a fitted effect of over 55% in size
Target sequence (A8B2U2 whole entry, looked up): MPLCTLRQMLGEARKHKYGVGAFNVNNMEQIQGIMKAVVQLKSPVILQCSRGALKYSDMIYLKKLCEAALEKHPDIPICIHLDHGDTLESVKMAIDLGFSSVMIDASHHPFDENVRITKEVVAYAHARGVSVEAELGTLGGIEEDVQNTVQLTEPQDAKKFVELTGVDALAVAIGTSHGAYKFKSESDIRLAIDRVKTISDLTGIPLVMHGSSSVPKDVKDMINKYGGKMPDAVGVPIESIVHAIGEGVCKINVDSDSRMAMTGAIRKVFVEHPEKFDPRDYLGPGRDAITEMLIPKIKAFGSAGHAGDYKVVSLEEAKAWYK
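Giardia FBPA (40 nM reagent) was preincubated 10 min at RT with compound (up to 57.5 uM final), then substrate plus GAPDH/TPI/NAD/arsenate coupling system with diaphorase/resazurin was added; resorufin fluorescence (525/598 nm) was read after 20 min.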
Starred values were filed as active, the others as inactive; ? = inconclusive; · = not tested or not shown; [ ] = another dose, or the depositor's remark. Unless noted, the call rests on the fitted dose curve; in most records, active means well fitted curve in the direction sought with a large enough effect; inconclusive means small, poorly fitted or top-dose-only effect, or another doubt; inactive means no such curve, though single readings can be large; an effect the other way counts as inactive or inconclusive.

SMILES	LmPK inhibitor	Tb PYK inh	RE007 growth inh	Shiga toxin inh	CHX counter	FBPA Giardia inh
Cc1c(Cl)cccc1NC(=O)Nc1cc(C(C)(C)C)on1	5.8%	-9.8%	?	26.1	6.3	-10.5%
C/C(=N\NC(=O)c1ccccc1C)c1cccnc1	-8.0%	-10.9%	-5.8%	105.6*	30.8*	24.3%
Cc1cc([N+](=O)[O-])c2ccccc2[n+]1[O-]	-4.2%	-1.0%	14.1µM*	-31.9	-4.1	?
O=C(Oc1ccc(Cl)cc1)c1ccc(COC(=O)c2cnccn2)cc1	6.6%	·	9.0%[3.69 µM]	86.7*	40.1*	-2.2%
NS(=O)(=O)c1cccc(NC(=O)c2cc3ccccc3o2)c1	-15.5%	-17.2%	-15.5%	56.1*	25.1*	-4.2%
Cc1ccc(SC(C)c2nc(-c3ccccc3)no2)cc1 (configuration not stated)	-1.3%	4.0%	0.5%	43.7	23.1*	2.7%
Oc1ccc(-c2nc3ncccn3c2Nc2ccc3c(c2)OCO3)cc1	2.4%	-3.6%	-6.2%	-22.4	-3.7	-1.5%
COc1ccccc1N=c1oc2cc(O)ccc2cc1C(N)=O	-15.6%	-3.0%	8.91µM*	18.5	13.6*	10.4%
O=C(CN1C(=O)NC2(CCCCC2)C1=O)NCC(=O)Nc1ccc(F)c(F)c1	·	4.9%	-7.9%	·	·	·
CCCOC(=O)c1ccc(NC(=O)C2C3C=CC(O3)C2C(=O)O)cc1 (configuration not stated)	1.4%	-14.3%	12.6µM*	50.3	31.9*	8.9%
CC(C)c1ccc(NC(=O)C2CC2c2ccccc2)cc1 (configuration not stated)	-6.5%	0.0%	9.0%	17.6	18.2*	5.0%
O=C1N/C(=C/c2ccc(N3CCOCC3)o2)C(=O)N1c1ccccc1	-5.0%	?	-15.6%	13.9	20.2*	?
COc1ccc(NC(=O)c2ccco2)cc1NC(=O)C(C)(C)Oc1ccc(Cl)cc1	·	-7.7%	·	·	·	·
NC(=O)C1CCCN(Cc2ccc3ccccc3c2)C1 (configuration not stated)	4.0%	-7.4%	0.5%	-16.2	1.0	-11.2%
CCCSc1oc(-c2cccs2)nc1S(=O)(=O)c1ccc(Cl)cc1	·	-6.3%	·	·	·	·
COc1ccc(C(=O)Oc2c(Sc3ccc(Cl)cc3)c(C)nn2C(C)(C)C)cc1OC	·	-0.7%	·	·	·	·
O=C(NC[C@H](O)c1ccccc1)c1ccccc1	·	·	·	·	·	1.2%
O=C(CCC1CCCN(C(=O)CCCc2ccccc2)C1)N1CCN(c2ccccn2)CC1 (configuration not stated)	0.8%	2.2%	0.0%	50.6	21.6*	3.3%
CC1CCc2sc(C(=O)NC(C)C3CCCO3)cc2C1 (configuration not stated)	-9.3%	-7.4%	12.3%	87.5*	39.5*	·
CC(C)Oc1ccc(OCCNC2CCCC2)cc1	-4.5%	-4.8%	17.7%	73.7*	19.0	-6.5%
Cc1ccc(C(=O)Nc2ccc(-c3nc4ccccc4s3)c(O)c2)c(C)c1	·	3.3%	·	·	·	·
COc1ccc2oc(=Nc3ccccc3)c(-c3nc4ccccc4[nH]3)cc2c1	-8.4%	-12.8%	·	71.4*	58.8*	1.8%
Cc1ccsc1C(=O)OCC(=O)Nc1sccc1C(N)=O	-4.8%	4.9%	16.6%	64.8*	42.3*	0.5%
N#CC(C#N)=Cc1ccc(C=C(C#N)C#N)cc1	-1.4%	-10.7%	-19.0%	27.1	20.0*	?
CCOC(=O)c1ccc(N/C=C2/CCCC(C)C2=O)cc1 (configuration not stated)	-5.3%	5.2%	-26.0%	51.9*	57.3*	-5.4%
CCCc1nn(C)c(C(=O)Nc2ccc(C)c(C)c2)c1Cl	0.9%	-7.0%	6.8%	92.4*	31.6*	0.1%
